Results published in PubChem BioAssay.
A number with no mark means an inactive call. Calls of active or inactive are those of the source. Rule as the data show it, unless noted: active = inhibition above about 25%; inactive = the rest.

Tests used:
[1] = target: Nuclear receptor coactivator 3 (Homo sapiens) (UniProt Q9Y6Q9); assay: SRC3 coactivator transcriptional activity inhibitors, confirmation, cell-based, luminescence, quadruplicate (AID 588792;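 active = mean inhibition over 43.08%, the solvent-only control mean plus 3 SD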;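 also: 0% = DMSO treated cells and 100% = gossypol at 36 µM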); conditions: HEK293 GAL4-SRC3 luciferase reporter, at 3.6 µM, hits give high values
Nuclear receptor coactivator 3 (Homo sapiens), sequence (Q9Y6Q9 whole entry, looked up, the tested form may be a part): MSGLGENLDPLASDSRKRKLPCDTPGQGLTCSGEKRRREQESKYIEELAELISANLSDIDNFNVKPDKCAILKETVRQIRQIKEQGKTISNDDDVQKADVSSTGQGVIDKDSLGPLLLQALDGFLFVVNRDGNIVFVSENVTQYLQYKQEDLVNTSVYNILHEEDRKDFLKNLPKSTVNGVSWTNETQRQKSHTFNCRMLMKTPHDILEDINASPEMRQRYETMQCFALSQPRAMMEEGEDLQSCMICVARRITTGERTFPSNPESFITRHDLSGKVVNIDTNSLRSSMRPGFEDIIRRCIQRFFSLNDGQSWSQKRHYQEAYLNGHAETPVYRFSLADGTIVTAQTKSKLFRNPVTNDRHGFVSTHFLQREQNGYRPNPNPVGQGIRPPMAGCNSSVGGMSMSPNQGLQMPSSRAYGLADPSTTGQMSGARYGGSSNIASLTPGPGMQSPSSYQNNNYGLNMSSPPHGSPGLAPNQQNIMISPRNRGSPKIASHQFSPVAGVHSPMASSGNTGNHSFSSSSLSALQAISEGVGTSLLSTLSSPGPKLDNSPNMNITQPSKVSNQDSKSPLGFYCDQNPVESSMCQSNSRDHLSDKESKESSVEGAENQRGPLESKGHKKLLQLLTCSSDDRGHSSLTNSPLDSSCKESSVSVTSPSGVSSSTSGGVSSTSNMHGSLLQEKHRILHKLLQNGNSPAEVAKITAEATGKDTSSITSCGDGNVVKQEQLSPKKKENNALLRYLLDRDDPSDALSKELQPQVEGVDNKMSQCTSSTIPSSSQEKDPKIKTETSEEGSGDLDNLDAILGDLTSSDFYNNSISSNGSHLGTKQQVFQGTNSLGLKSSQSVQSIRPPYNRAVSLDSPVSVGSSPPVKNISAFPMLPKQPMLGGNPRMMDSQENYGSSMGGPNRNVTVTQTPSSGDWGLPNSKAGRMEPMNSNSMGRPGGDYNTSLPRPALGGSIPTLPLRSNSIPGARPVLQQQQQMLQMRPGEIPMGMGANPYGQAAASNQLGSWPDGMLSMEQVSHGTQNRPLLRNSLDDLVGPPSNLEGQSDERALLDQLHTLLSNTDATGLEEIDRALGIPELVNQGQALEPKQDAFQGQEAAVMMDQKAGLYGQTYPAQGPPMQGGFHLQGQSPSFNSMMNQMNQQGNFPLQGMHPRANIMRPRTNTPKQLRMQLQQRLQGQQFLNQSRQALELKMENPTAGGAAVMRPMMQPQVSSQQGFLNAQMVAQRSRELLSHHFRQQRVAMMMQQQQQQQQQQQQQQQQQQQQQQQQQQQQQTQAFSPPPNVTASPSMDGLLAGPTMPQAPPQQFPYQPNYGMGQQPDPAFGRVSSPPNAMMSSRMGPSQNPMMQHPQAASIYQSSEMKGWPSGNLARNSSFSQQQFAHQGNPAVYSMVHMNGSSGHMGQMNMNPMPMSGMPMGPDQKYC

[2] = system: transactivating tegument protein VP16 (Human herpesvirus 1), Gal4-VP16 luciferase reporter; assay: VP16 transactivation inhibitors, counter-screen for SRC3 inhibitor project, cell-based, luminescence, high throughput (AID 588794; in the data active = inhibition above about 30%); conditions: mammalian cells, VP16-driven luciferase reporter luminescence; at 3.6 µM; hits give high values
[3] = target: Nuclear receptor coactivator 1 (Homo sapiens) (UniProt Q15788); assay: SRC1 coactivator transcriptional activity inhibitors, confirmation, cell-based, luminescence, quadruplicate (AID 588820;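 active = mean inhibition above 46.68%, the untreated control wells mean plus 3 SD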;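 also: 0% = DMSO wells and 100% = gossypol 36 µM treated wells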); conditions: HEK293 GAL4-SRC1 luciferase reporter, at 3.6 µM, hits give high values
Nuclear receptor coactivator 1 (Homo sapiens), sequence (Q15788 whole entry, looked up, the tested form may be a part): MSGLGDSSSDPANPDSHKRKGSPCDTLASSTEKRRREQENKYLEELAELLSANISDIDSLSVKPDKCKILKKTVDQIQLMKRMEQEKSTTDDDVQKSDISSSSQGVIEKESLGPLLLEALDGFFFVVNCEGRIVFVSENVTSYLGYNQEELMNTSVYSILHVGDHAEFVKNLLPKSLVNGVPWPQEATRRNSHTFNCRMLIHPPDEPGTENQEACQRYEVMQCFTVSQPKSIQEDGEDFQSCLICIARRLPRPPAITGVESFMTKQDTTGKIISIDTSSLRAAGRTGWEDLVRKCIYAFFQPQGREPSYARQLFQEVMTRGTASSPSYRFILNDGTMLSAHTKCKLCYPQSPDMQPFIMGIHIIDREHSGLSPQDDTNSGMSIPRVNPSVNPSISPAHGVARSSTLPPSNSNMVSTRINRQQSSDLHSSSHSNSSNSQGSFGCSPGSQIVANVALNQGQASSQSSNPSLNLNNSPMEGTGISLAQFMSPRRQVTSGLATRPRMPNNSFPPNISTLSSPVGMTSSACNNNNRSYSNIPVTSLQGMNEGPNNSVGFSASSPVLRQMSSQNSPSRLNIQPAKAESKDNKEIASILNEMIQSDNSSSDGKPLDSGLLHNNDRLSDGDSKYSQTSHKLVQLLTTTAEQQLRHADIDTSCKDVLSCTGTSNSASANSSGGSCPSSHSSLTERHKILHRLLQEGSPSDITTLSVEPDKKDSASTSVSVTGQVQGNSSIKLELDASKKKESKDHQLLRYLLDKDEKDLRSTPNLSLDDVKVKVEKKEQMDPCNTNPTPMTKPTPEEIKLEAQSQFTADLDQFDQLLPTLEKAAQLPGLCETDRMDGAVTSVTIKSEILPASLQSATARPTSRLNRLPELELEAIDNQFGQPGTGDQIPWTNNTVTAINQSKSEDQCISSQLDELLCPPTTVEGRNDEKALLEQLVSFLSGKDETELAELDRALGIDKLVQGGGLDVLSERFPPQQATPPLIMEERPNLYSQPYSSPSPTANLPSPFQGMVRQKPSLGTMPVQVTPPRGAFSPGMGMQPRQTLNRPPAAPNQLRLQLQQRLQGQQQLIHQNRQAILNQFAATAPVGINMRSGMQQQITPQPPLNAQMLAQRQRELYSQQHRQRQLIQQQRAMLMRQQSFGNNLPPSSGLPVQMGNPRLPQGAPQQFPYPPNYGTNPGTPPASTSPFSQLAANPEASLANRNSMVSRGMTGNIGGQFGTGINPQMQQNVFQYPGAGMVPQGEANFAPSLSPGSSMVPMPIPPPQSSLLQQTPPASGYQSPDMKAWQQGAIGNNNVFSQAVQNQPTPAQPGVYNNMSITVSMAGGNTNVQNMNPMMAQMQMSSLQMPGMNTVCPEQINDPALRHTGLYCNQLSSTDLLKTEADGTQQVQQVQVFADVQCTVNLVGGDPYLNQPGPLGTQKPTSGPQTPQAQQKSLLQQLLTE

[4] = VP16 transactivation inhibitors, counter-screen for SRC1 inhibitor project, cell-based, luminescence, high throughput (AID 588824); conditions: cell-based VP16 transactivation luciferase luminescence; at 3.6 µM; hits give high values
[5] = StAR promoter reporter inhibitors, counter-screen for LRH-1 inverse agonist project, cell-based, luminescence, high throughput (AID 651611; in the data active = inhibition above about 28%); conditions: StAR promoter luciferase reporter counterscreen, at 3.6 µM, hits give high values
[6] = target: Nuclear receptor subfamily 5 group A member 2 (Homo sapiens) (UniProt O00482); assay: LRH-1 (NR5A2) inverse agonists, retest, confirmation, cell-based, luminescence (AID 651613; in the data active = inhibition above about 42%;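 also: HEK293T cells co-transfected with LRH-1 and StAR promoter luciferase reporter; 0% = vehicle wells and 100% = parental cells lacking receptor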); conditions: cell-based LRH-1 luciferase reporter, inverse agonism; at 3.6 µM; hits give high values
Nuclear receptor subfamily 5 group A member 2 (Homo sapiens), sequence (O00482 whole entry, looked up): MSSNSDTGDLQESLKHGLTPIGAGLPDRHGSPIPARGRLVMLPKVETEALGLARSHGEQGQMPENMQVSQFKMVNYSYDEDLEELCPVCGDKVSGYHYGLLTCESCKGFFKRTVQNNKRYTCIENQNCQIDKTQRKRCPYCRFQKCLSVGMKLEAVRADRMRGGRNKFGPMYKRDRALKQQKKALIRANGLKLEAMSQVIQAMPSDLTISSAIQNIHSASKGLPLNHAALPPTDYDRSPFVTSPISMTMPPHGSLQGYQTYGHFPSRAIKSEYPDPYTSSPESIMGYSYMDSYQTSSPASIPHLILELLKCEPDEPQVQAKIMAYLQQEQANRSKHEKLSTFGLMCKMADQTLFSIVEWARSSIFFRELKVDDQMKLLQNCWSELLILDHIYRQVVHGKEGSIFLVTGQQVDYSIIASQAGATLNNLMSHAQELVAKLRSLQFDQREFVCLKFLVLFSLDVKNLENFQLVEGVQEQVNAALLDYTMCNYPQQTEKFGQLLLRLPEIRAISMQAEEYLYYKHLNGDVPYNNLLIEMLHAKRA

[7] = target: Steroidogenic factor 1 (Homo sapiens) (UniProt Q13285); assay: SF1 (NR5A1) inverse agonists, counter-screen for LRH-1 inverse agonist project, cell-based, luminescence, high throughput (AID 651614; in the data active = inhibition above about 44%;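 also: cells cotransfected with StAR promoter reporter and SF1 expression vector; 0% = vehicle on cells with receptor and 100% = vehicle on cells lacking receptor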); conditions: cell-based SF1 luciferase reporter, at 3.6 µM, hits give high values
Steroidogenic factor 1 (Homo sapiens), sequence (Q13285 whole entry, looked up, the tested form may be a part): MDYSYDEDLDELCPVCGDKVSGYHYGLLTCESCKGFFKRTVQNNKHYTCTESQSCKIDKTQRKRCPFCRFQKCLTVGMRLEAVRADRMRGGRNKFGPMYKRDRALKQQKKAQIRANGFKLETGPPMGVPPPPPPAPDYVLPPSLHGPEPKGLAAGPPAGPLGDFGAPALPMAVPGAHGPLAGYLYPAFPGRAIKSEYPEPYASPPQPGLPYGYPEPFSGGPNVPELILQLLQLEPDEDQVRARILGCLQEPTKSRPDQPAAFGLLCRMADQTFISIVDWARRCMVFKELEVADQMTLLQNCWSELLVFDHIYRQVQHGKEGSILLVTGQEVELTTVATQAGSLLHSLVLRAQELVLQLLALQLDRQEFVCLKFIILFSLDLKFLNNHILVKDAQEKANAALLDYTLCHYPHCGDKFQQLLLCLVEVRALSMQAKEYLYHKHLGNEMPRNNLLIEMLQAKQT

[8] = VP16 transactivation reporter inhibitors, counter-screen for LRH-1 inverse agonist project, cell-based, luminescence, high throughput (AID 651615; in the data active = inhibition above about 33%); conditions: Gal4-VP16 luciferase reporter cells, at 3.6 µM, hits give high values

Row | SMILES | inhibition [1] | inhibition [2] | inhibition [3] | inhibition [4] | inhibition [5] | inhibition [6] | inhibition [7] | inhibition [8]
1 | Nc1nc(N)nc(-c2cc(O)ccc2O)n1 | 78.4% (active) | 53.5% (active) | 74.7% (active) | 43.7% (active) | 41.7% (active) | 45.4% (active) | 65.9% (active) | 57.1% (active)
2 | COc1cc(Cn2c3ccc(NC(=O)CCc4ccc(O)cc4)cc3c(=O)n2C)ccc1F | 42.6% | 61.3% (active) | 31.5% | 56.6% (active) | 56% (active) | 70.8% (active) | 69.3% (active) | 71.1% (active)
3 | CCOC(=O)C(C(C)=O)c1c(Br)c(O)c(O)c2c(C(=O)c3ccc(C)cc3)coc12 (stereo not drawn) | 57.6% (active) | 12.5% | 12.7% | 31.2% (active) | 60.4% (active) | 94.8% (active) | 83.7% (active) | 81.6% (active)
4 | CCCC(=O)NC(c1ccccc1Cl)c1ccc2cccnc2c1O (stereo not drawn) | 55.3% (active) | 47.8% (active) | 35.6% | 53.4% (active) | 82.7% (active) | 99.2% (active) | 90.3% (active) | 83.2% (active)
5 | CCn1c(C)cc(C(=O)COC(=O)c2ccccc2[N+](=O)[O-])c1C | 92.9% (active) | 90.4% (active) | 86.8% (active) | 86.1% (active) | 83.5% (active) | 83.8% (active) | 83.6% (active) | 81.4% (active)
6 | Cc1ccc(NCCN(C)C)c2c(=O)c3cc(O)ccc3sc12 | 40.4% | 41.6% (active) | 46.6% | 29.6% (active) | 41.3% (active) | 67.3% (active) | 54.6% (active) | 55.7% (active)
7 | CCC(=O)NC(c1ccc(Cl)cc1Cl)c1ccc2cccnc2c1O (stereo not drawn) | 16.2% | 34.1% (active) | 59.7% (active) | 51.3% (active) | 83.4% (active) | 92.7% (active) | 87.2% (active) | 72.7% (active)
8 | Cc1c(C)c2cccnc2c2ncccc12 | 88.2% (active) | 65.7% (active) | 72.8% (active) | 65.7% (active) | 89.9% (active) | 108% (active) | 91.9% (active) | 64.1% (active)
9 | NC(=Nc1nc(-c2ccccn2)cc2ccccc12)c1ccccn1 | 79% (active) | 47.7% (active) | 65.6% (active) | 28.4% (active) | 91.8% (active) | 107% (active) | 88.8% (active) | 59.3% (active)
10 | COCCn1c(C)cc(C2=NNC(=Nc3ccccc3)SC2)c1C | -62.4% | -40.8% | -119% | -64% | -73.4% | -77.6% | -67.8% | -136%
11 | COc1ccc(NC(=O)c2sc(=O)n(Cc3ccc(F)c(Cl)c3)c2C)cc1OC | 24.2% | 61.6% (active) | 18.5% | 53.8% (active) | 54.3% (active) | 66.2% (active) | 70.5% (active) | 72.5% (active)
12 | COc1ccc(NC(=O)c2cc(-c3cc(Cl)ccc3OC)n[nH]2)cc1OC | 27.4% | 51.2% (active) | 19.2% | 44% (active) | 38.9% (active) | 47.8% (active) | 61.2% (active) | 57.8% (active)
13 | C=CS(=O)(=O)N(Cc1ccc(Cl)c(Cl)c1)C[C@@H](O)CO | 42.6% | 19.1% | 8.46% | 13.3% | 55.4% (active) | 50.4% (active) | 58% (active) | 28.3%
14 | Cc1cc(OCc2nc(N)nc(N)c2-c2ccc(Cl)c(Cl)c2)ccc1[N+](=O)[O-] | 52.2% (active) | 30.6% (active) | 71.3% (active) | 30.1% (active) | 70.7% (active) | 69.5% (active) | 63.5% (active) | 42% (active)
15 | N=c1c2c(-c3ccccc3)c(-c3ccccc3)n(Cc3ccco3)c2ncn1CCO | 23.5% | 54.5% (active) | 41% | 56.2% (active) | 54.3% (active) | 64.8% (active) | 64% (active) | 74.8% (active)
16 | N=c1c2c(n(Cc3ccc(F)cc3)c3c1CCC3)CCC2 | 25.9% | 42.9% (active) | 17.8% | 43.6% (active) | 41.6% (active) | 80.3% (active) | 69% (active) | 69.2% (active)
